From PubChem BioAssay AID1745845 (National Center for Advancing Translational Sciences (NCATS), 2022) come the findings set out here.

Where “and” joins values, the source holds several entries; their conditions need not be identical. Equal values may be shown once. Among all 360,000 compounds or so, about 2,600 (0.72%) were called active. Roughly 5% stayed inconclusive and do not appear here. The sample as a whole holds a higher share of actives than the screen did. Unmarked numbers belong to inactive results. Calls follow the shape of the dose curve; as a rule, active = well fitted inhibition curve with a large enough effect; inconclusive = small, poorly fitted or top-dose-only effect; inactive = no such curve, though single readings can be large or run the other way.
% is scaled to controls: 0 for no effect and ±100 for the full control effect; potency is read from the fitted curve at half-maximal effect.

The test is described as follows: Primary qHTS for Inhibitors of ATXN expression. Also: nearly all actives have a fitted effect of over 55% in size. The following applies: HEK-293 ATXN2-luciferase reporter, luminescence, 24 h; series mostly up to 57 µM; activity change, negative = inhibition: at the top concentration. An excerpt:
University of Utah School of Medicine, Salt Lake City, Utah
Spinocerebellar ataxia type 2 (SCA2) is a multisystem neurodegenerative disease caused by a dominantly acting mutation leading to expansion of a polyQ domain in the ataxin-2 protein (ATXN2). SCA2 patients develop progressive ataxia and later lose function in other neuronal systems. Prominent parkinsonian signs develop in some patients. Like many neurodegenerative disorders, no symptomatic or disease-modifying treatments are known.
The primary objective of the proposed research is to identify compounds inhibiting ATXN2 expression and to test them for efficacy in SCA2 mouse models. We have developed a cell-based assay paired with an in vivo mouse model using identical luciferase expression constructs. This approach takes advantage of an ATXN2-luciferase transgene, with the luciferase gene flanked by the upstream and downstream portions of the ATXN2 gene. Here we describe a 5-7 dose quantitative high thoroughput screen (qHTS) for compounds lowering ATXN2 expression. We screened the NIH Molecular Libraries Small Molecule Repository (MLSMR) and NCGC's mechanistically annotated (MIPE) and drug repurposing (NPC) collections of compounds for lowering expression of an ATXN2-luciferase reporter in HEK-293 cells. The assay is a multiplexed cell viability assay to ensure target reduction in the absence of cytotoxicity. Secondary qHTS assays included a CMV-luciferase reporter expressed in HEK-293 cells as well as a biochemical assay using recombinant luciferase to detect inhibitors of the reporter enzyme. Compounds that inhibit ATXN2 expression but is not cytotoxic were selected for confirmatory and secondary screens.
PROTOCOL TABLE (as described by Inglese J, Shamu CE and Guy RK. 2007)
SEQUENCE No. (e.g., 1, 2, 3, etc.); […] (e.g., Cells, Incubation, Reagent, etc.); VALUE; DESCRIPTION.
1; Cells; 4 uL; white, solid bottom, 1536-well Greiner assay plate.
2; Incubation; 2 hr; 37 degree C in 5% humidified CO2.
3; Compounds; 23 nL; Kalypsis pintool (Wako USA) equipped with a 1536-well pin head.
4; Incubation; 24 hr; 37 degree C in 5% humidified CO2.
5; Reagent; 1 uL; Gly-Phe-7-Amino-4-trifluoromethylcoumarin.
6; Incubation; 30 min; 37 degree C in 5% humidified CO2.
7; Detection; Fluorescence; ViewLux plate reader (PerkinElmer).
8; Reagent; 3 uL; SteadyGlo luciferase solution (Promega).
9; Incubation; 5 min; room temperature.
10; Detection; Luminescence; ViewLux plate reader (PerkinElmer).
NOTES (numbers refer to Sequence numbers above)
1. S2 cells expressing ATXN2-luciferase reporter were suspended in phenol-red free DMEM and dispensed in assay plates using a Multidrop Combi dispenser (Thermo Fisher Scientific).
2. Assay plates were incubated. Evaporation was prevented by covering assay plates with metal lids containing holes to allow gas diffusion.
3. Compounds were added in a dose response manner with the final concentrations of 57, 11.4, 2.28, 0.46, 0.091, 0.018, 0.0037 uM. Vehicle-only plates, with DMSO being pin-transferred to columns 5-48, were inserted uniformly at the beginning and the end of each library to monitor and record any shifts in assay performance.
5. 125 uM Gly-Phe-7-Amino-4-trifluoromethylcoumarin (MP Biomedicals) working concentration was used at a final concentration of 25 uM.
7. To assess cell viability; the assay plates were read using the ViewLux high-throughput CCD imager (PerkinElmer), wherein single end-point fluorescence measurement was acquired (excitation 405/10; emission 540/25 nm).
8. Detection reagent SteadyGlo Luciferase (Promega) was added to the assay plate.
10. Luminescence is then measured on the ViewLux imager equipped with a clear emission filter using a 2 sec exposure. All screening operations were performed on a fully integrated robotic system (Kalypsys) containing one RX-130 and two RX-90 anthropomorphic robotic arms (Staubli).
[…]
(In general: qHTS replaces the single test concentration by a dilution series.)
`CCCCN1CCC(CNC(=O)c2c3n(c4ccccc24)CCCO3)CC1`: the “activity change, negative = inhibition” value is 53% (inactive).
Regarding `NC(=O)C(=O)N/N=C/c1ccc([N+](=O)[O-])o1`, the “activity change, negative = inhibition” value was -10.7% (inactive).
On to `CN(Cc1ccccc1)C(=O)c1cccc(C(=O)N(C)Cc2ccccc2)c1`, for which the “activity change, negative = inhibition” value was 6.14% (inactive).
In the case of `CC(=O)c1cccc(-c2cnc3c(NC=O)cc(-c4cccc(C(=O)N(C)C)c4)cn23)c1`, the “activity change, negative = inhibition” value was -7.72% (inactive).
On the same count and under the same terms, under `COc1c(C)cc(C(O)c2ncc(-c3cccc(C(F)(F)F)c3)[nH]2)cc1C` (centres undefined) stands -29.7% (inactive); under `Cn1c(=O)nc2n(-c3ccc(Br)cc3)c3cccc(Cl)c3cc-2c1=O`, 0.426% (inactive); under `COc1cc(Cl)cn2c(-c3cccc(NC4CNC4)n3)cnc12`, -7.34% (inactive).
Take `CC(OC(=O)c1ccc([N+](=O)[O-])cc1)C(=O)NCC1CCCCC1` (centres undefined): the “activity change, negative = inhibition” value is -4.37% (inactive).
With `Cc1cc(Nc2ccc(Br)cc2)nc2ccccc12`, the “activity change, negative = inhibition” value is -28.1% (inactive).
The same measure, in the same setting: with `Cc1ccccc1Cn1nc(C)c(NC(=O)c2cc(-c3ccc(F)cc3)on2)c1C` the figure was -0.902% (inactive).
Same read-out and setting: with `Cc1cccc(NC(=O)CSc2nc3c(oc4ccccc43)c(=O)n2-c2ccc(F)cc2)c1` the figure was -13.3% (inactive); with `CC(=O)c1cccc(-c2cnc3c(NC=O)cc(-c4ccc(N(C)C)cc4)cn23)c1`, 0% (inactive).
For `CCOc1ccc(NS(=O)(=O)c2ccc(N)cc2)nn1`, the “activity change, negative = inhibition” value was 8.26% (inactive).
Consider `COc1ccccc1CNC(=O)NCc1noc2ccc(C)cc12`, for which the “activity change, negative = inhibition” value is -5.43% (inactive).
Turning to `COc1ccc(/C=C2/SC(=O)N(CCCCCC(=O)Nc3ccccc3C(=O)O)C2=S)cc1`, the Potency is 10 µM (active).
In the case of `Cc1ccc(S(=O)(=O)N(CC(=O)N/N=C/c2ccc(F)cc2)c2cccc3cccnc23)cc1`, the “activity change, negative = inhibition” value is -22.9% (inactive).
The same measure, in the same setting: under `CCCOc1ccc(/C=N/NC(=O)C2CC2)c(OCCC)c1` stands -0.187% (inactive); under `CN1CCN(CCCNC(=O)c2cc3c(=O)oc4ccccc4c3s2)CC1`, 1.64% (inactive).
Same read-out and setting: under `C[C@]12CCC3=C4CCC(=O)C=C4CC[C@@H]3[C@H]1CC[C@@]2(O)CC#N` stands 15.3% (inactive).
Same read-out and setting: under `Cc1ccc2nc(CNC(=O)c3ccccc3)[nH]c2c1` stands 71.8% (inactive).
Regarding `CC1=CC(C)(C)Nc2ccc(OC(=O)CN3C(=O)C4CCCCC4C3=O)cc21` (centres undefined), the Potency was 31.6 µM (active).
Regarding `CCCCOCCOC(=O)c1cccnc1`, the “activity change, negative = inhibition” value was -6.2% (inactive).
Take `Cc1oc2ccc(O)c(CN3CCCCC3)c2c1C(=O)Nc1cccc(C(F)(F)F)c1`: the Potency is 28.2 µM (active).
As for `Cc1nnc(SCc2cc(=O)c3cc(F)ccc3[nH]2)n1C`, the “activity change, negative = inhibition” value is 10.9% (inactive).
Still for that read-out and setting: with `CC1(C)OC(=O)C2=C(C[C@@H](C3CCCCC3)O[C@@H]2c2ccc(Cl)cc2)O1` the figure was -15.8% (inactive); with `CC1CCCN(C(=O)CN2C(=O)c3ccccc3S2(=O)=O)C1` (centres undefined), 2.01% (inactive).
Turning to `COc1ccc(CC(N)c2csc(NC(=O)Cc3ccccc3)n2)cc1` (centres undefined), the “activity change, negative = inhibition” value was 0% (inactive).
Turning to `O=C(CCC(=O)Nc1ccccc1)N/N=C/c1ccccc1F`, the activity change, negative = inhibition is 10.2% [at 11.3 µM].
With `CC=C(C(=CC)c1ccc(O)cc1)c1ccc(O)cc1`, the “activity change, negative = inhibition” value is -13.1% (inactive).
As to `CCC1CCCCN1CCCNC(=O)c1cc2c(Cl)nc3ccccc3c2s1` (centres undefined), the Potency was 22.4 µM (active) and 31.6 µM (active).
Turning to `CCC(C)Cn1c(O)cc2nn(-c3nc4ccccc4s3)c(=O)c-2c1C` (centres undefined), the Potency was 14.1 µM (active).
Regarding `CC(C)(C)c1ccc(Oc2ccc(N)cc2)cc1`, the Potency was 2.82 µM (active).
Take `Cc1ccc(-n2ncc3c(=O)n(Cc4cccc(C(F)(F)F)c4)cnc32)cc1C`: the “activity change, negative = inhibition” value is 9.19% (inactive).
With `CCN1CCN(C(=O)N[C@@H](C(=O)N[C@@H]2C(=O)N3[C@@H]2SC(C)(C)[C@H]3C(=O)O)c2ccccc2)C(=O)C1=O`, the “activity change, negative = inhibition” value was 6.23% (inactive).
Turning to `COc1ccc(C(=O)/C=C/Nc2ccccn2)cc1`, the Potency was 8.91 µM (active).
As to `CC[C@]12C=CCN3CC[C@@]4(c5cc([C@@]6(C(=O)OC)C[C@H]7C[C@@H](C(C)(F)F)CN(Cc8c6[nH]c6ccccc86)C7)c(OC)cc5N(C)[C@H]4[C@@](O)(C(=O)OC)[C@H]1OC(C)=O)[C@@H]32`, the “activity change, negative = inhibition” value was -15% (inactive).
On the same count and under the same terms, under `COc1cccc(-c2nc(S(=O)(=O)c3ccc(C)cc3)c(NCc3ccccc3)o2)c1` stands 10.1% (inactive); under `COc1cccc(NC(=O)c2ccc3nc(CCc4ccccc4)oc3c2)c1`, 15.2% (inactive); under `O=C(CSc1nc2c(c(=O)[nH]1)CN(Cc1ccc3c(c1)OCO3)CC2)Nc1cc(F)ccc1F`, 15.6% (inactive).
With `O=C(/C=C/Sc1ncn[nH]1)c1ccc(Cl)cc1`, the Potency is 25.1 µM (active).
As for `CCc1nc2c(OCCC3CCCCC3)cccn2c1N(C)C(=O)c1ccco1`, the “activity change, negative = inhibition” value was 0% (inactive).
For `CCOCCCNC(=O)c1cn(CC)c2ccc(S(=O)(=O)N3CCc4ccccc4C3)cc2c1=O`, the “activity change, negative = inhibition” value was -2.73% (inactive).
Regarding `Cc1cc(C(=O)COC(=O)CCCN2C(=O)c3ccccc3C2=O)c(C)n1C`, the “activity change, negative = inhibition” value was 10.3% (inactive).
As to `CCOc1ccc(-c2nonc2NC(=O)c2oc3ccc(C)cc3c2C)cc1OCC`, the “activity change, negative = inhibition” value is 9.19% (inactive).
With `COc1ccc2c(c1)c(=Cc1ccc(N(C)C)cc1)c1cc(-c3ccccc3)[n+](C)n12`, the Potency was 8.91 µM (active).
With `CCOC(=O)c1c(C)[nH]c(C)c1S(=O)(=O)N1CCCC(C(=O)NCc2ccccc2Cl)C1` (centres undefined), the “activity change, negative = inhibition” value was 13.6% (inactive).
On to `CC(=O)Nc1cccc(-c2ccnc3c2CC(C)(C(=O)NCc2ccco2)O3)c1` (centres undefined), for which the “activity change, negative = inhibition” value is 0.0835% (inactive).
Turning to `O=C(Nc1ccccc1Cl)/C(Cl)=C(\Cl)S(=O)c1ccccc1` (centres undefined), the Potency is 3.55 µM (active).
As to `O=C(OCCN1CCOCC1)c1cccnc1Nc1cccc(C(F)(F)F)c1`, the “activity change, negative = inhibition” value was -16.6% (inactive).
